Test [1] can be described thus: qHTS assay for small molecules that induce genotoxicity in human embryonic kidney cells expressing luciferase-tagged ATAD5 (AID 651632). Also: nearly all actives have a fitted effect of over 15% in size. In outline:
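A rise in luciferase signal from ATAD5-tagged HEK293T cells marks genetic stress. Cells were exposed to compounds for 16 hr at 37C, 5% CO2, then luciferase was quantified after a 30 min room-temperature incubation with Amplite.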

Test [2] can be described thus: qHTS assay for small molecule agonists of the p53 signaling pathway - cell viability (AID 651633; calls by dose curve; also: nearly all actives have a fitted effect of over 30% in size; also: potency is read from the fitted curve at half-maximal effect). In outline: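 p53RE-bla cells were treated with compound for 16 hours at 37 C. Cytotoxicity was then measured as CellTiter-Glo luminescence after 30 min at room temperature.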
A short description of test [3]: qHTS assay for small molecules that induce genotoxicity in human embryonic kidney cells expressing luciferase-tagged ATAD5 - cell viability (AID 651634; calls by dose curve; also: nearly all actives have a fitted effect of over 25% in size; also: potency is read from the fitted curve at half-maximal effect). In outline:
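Cytotoxicity counter-readout: after 15.5 hr compound treatment at 37C, live-cell protease activity in ATAD5-luciferase HEK293T cells measured by CellTiter-Fluor fluorescence, 30 min development at 37C.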
A general note: qHTS replaces the single test concentration by a dilution series.

Test [4] can be described thus: qHTS assay for small molecule disruptors of the mitochondrial membrane potential - cell viability (AID 720634; calls by dose curve; also: nearly all actives have a fitted effect of over 20% in size; also: potency is read from the fitted curve at half-maximal effect). Summed up: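 Cytotoxicity was quantified from ATP content by CellTiter-Glo luminescence in the same wells as the MMP dye read-out. HepG2 (2,000 cells/well) were plated overnight and exposed to compounds for 1 hr at 37 C.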
Test [5] is described as follows: qHTS assay for small molecule disruptors of the mitochondrial membrane potential (AID 720635). Also: potency is read from the fitted curve at half-maximal effect. Summed up: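 HepG2 cells exposed to compound 1 hr at 37C, then Mito-MPS dye 30 min. Ratio read of aggregate (540/590 nm) versus monomer (490/535 nm) fluorescence.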
Test [6] is described as follows: qHTS assay to test for compound auto fluorescence at 590 nm (red) in HepG2 cells (AID 720674). Summed up: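 HepG2 cells, 2,000 per well in MEM with 10% FBS, attached overnight at 37 C, then got 23 nL compound or DMSO. After 1 hr at 37 C, 5% CO2, red fluorescence was read at 540/590 nm against Rose Bengal sodium as reference.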
Test [7] is described as follows: qHTS assay to test for compound auto fluorescence at 535 nm (green) in HepG2 cells (AID 720675).
A short description of test [8]: qHTS assay to test for compound auto fluorescence at 460 nm (blue) in HEK293 cells (AID 720678). In outline: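 HEK293, 2,000 cells/well, 10% dialyzed FBS; attach 4-5 hr 37C; pin compound or DMSO; o/n 37C/5% CO2; fluorescence 405/460 nm; triamterene-equivalent units.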
Test [9] can be described thus: qHTS assay to test for compound auto fluorescence at 590 nm (red) in HEK293 cells (AID 720679). Summed up:
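Intensity at 540nm excitation and 590nm emission is reported as Rose Bengal sodium-equivalent autofluorescence. Measurements followed overnight exposure (37C, 5% CO2) of HEK293 cells, 2,000 per well, to 23 nL compound.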

Test [10] is described as follows: qHTS assay for small molecule agonists of the p53 signaling pathway (AID 651631; calls by dose curve; also: nearly all actives have a fitted effect of over 15% in size). In outline: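 Testing took place in human colorectal HCT-116 cells with stable p53RE-driven beta-lactamase. After 16 h of compound exposure at 37 °C, a FRET substrate was added and fluorescence recorded 2 h later.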

Each structure is given as a SMILES string. Values joined by “and” are separate entries in the source; they are usually repeats but may differ in a detail not shown here. Identical values can stand only once. Inconclusive results are not listed. The source holds several records for some structures; these can differ, active in one and inactive in another. Active and inactive are the calls of the source. Unless noted, calls follow the shape of the dose curve; as a rule, active = well fitted curve in the direction sought with a large enough effect in the repeat runs; inconclusive = weak or mixed curves; inactive = no such curve, though single readings can be large; an effect the other way counts as inactive or inconclusive.

For `Cc1ccc(C(=O)O)o1`, the Potency result in test [1], in [2], in test [3], in [4], in [5] and in test [8] was “inactive” each time. In addition, the compound was called inactive in test [6], in [7] and in [9].

Consider `Oc1ccc2ccccc2c1`, for which the Potency result in test [10], in test [2], in test [3], in test [4] and in [8] was “inactive” each time. Also, in test [5], the Potency is 49.7 µM (active) and 30.6 µM (active). The compound was called inactive in [6] and in test [7].

Regarding `CN(CCOc1ccc(CC2SC(=O)NC2=O)cc1)c1ccccn1` (stereo not drawn), the Potency result in test [1], in [3] and in test [4] was “inactive” in each case. The Potency in test [5] was 48.3 µM (active). Moreover, the call in test [6], in [7] and in [9] was inactive.

Consider `CC(C)n1c(/C=C/[C@@H](O)C[C@@H](O)CC(=O)O)c(-c2ccc(F)cc2)c2ccccc21`, for which the Potency entry in test [2] and in test [4] was “inactive” in each case. Further, in test [5], the Potency was 26.6 µM (active). Further, the compound was classed as inactive in test [6], in test [7] and in test [9].

On to `Cc1cc(NS(=O)(=O)c2ccc(N)cc2)no1`, for which the Potency entry in test [4] is “inactive”. Also, the compound was called inactive in [6], in test [7] and in test [9].

As for `CS(=O)(=O)Nc1ccc([N+](=O)[O-])cc1Oc1ccccc1`, the Potency result in [10] and in [8] was “inactive” throughout. Also, the result in test [6], in test [7] and in test [9] was inactive.

As for `Oc1ccc2ccccc2c1N=Nc1ccccc1`, the Potency result in test [1], in [2] and in test [8] was “inactive” each time. Further, the Potency was 30.6 µM (active) and 48.6 µM (active) in test [3]; 27.3 µM (active) in test [4]. Further, the call in test [6] and in [7] was inactive.

As to `O=Nc1ccc(O)cc1`, the Potency result in test [1], in test [3], in [4] and in test [8] was “inactive” each time. The Potency in test [5] is 670 nM (active) and 13.7 µM (active). The compound was classed as inactive in test [6], in test [7] and in [9].

Consider `CC1=CC[C@H]2C[C@@H]1C2(C)C`, for which the Potency entry in test [1], in test [3] and in [8] was “inactive” throughout. Besides, the compound was called inactive in test [6] and in test [7].

As to `CN(C)c1cccc(O)c1`, the Potency entry in test [1], in test [2], in test [3], in test [4] and in [8] was “inactive” each time. In [5], the Potency is 10.9 µM (active). Also, the compound was called inactive in test [6], in test [7] and in test [9].

`CCc1ccccc1O`: the Potency result in test [1], in [3], in test [4], in [5] and in [8] was “inactive” each time. The outcome in [6], in test [7] and in [9] was inactive.

For `CCOC(=O)C1OC1c1ccccc1` (stereo not drawn), the Potency entry in [3], in [4] and in test [5] was “inactive” each time. The result in test [6] and in test [7] was inactive.

In the case of `CC1CC(OC(=O)c2ccccc2O)CC(C)(C)C1` (stereo not drawn), the Potency result in test [10], in [2], in [3], in test [4] and in test [8] was “inactive” in each case. Besides, the result in [6], in test [7] and in test [9] was inactive.

Take `CCCCCCCCCC(=O)O`: the Potency result in test [1], in [3] and in test [8] was “inactive” throughout. Moreover, the compound was called inactive in test [6], in test [7] and in test [9].

In the case of `ClC1=C(Cl)C(Cl)(Cl)C(Cl)=C1Cl`, the Potency entry in [1], in test [4] and in test [8] was “inactive” in each case. Further, the Potency was 13.8 µM (active) in [2]; 6.9 µM (active) and 15.4 µM (active) in test [3]; 61.1 µM (active) in test [5]. In addition, the compound was called inactive in [6], in [7] and in test [9].

Turning to `OCC#CCO`, the Potency result in [10], in [2], in test [3], in test [4], in test [5] and in test [8] was “inactive” throughout. Also, the result in [6] and in test [7] was inactive.

With `CC1COc2ccccc2N1C(=O)C(Cl)Cl` (stereo not drawn), the Potency result in test [3], in [4] and in test [8] was “inactive” throughout. In addition, the call in test [6] and in test [7] was inactive.

Take `CCCCCC/C=C/CCCCCCCC(=O)O`: the Potency entry in test [1], in [2], in [3] and in test [4] was “inactive” each time. For the same compound, the result in test [6], in test [7] and in test [9] was inactive.

Take `CCCCOCCOCCOC(=O)CCCCC(=O)OCCOCCOCCCC`: the Potency entry in [1], in test [3], in test [4] and in test [8] was “inactive” in each case. Further, the compound was called inactive in [6], in test [7] and in test [9].

Take `CCCCC(CC)COC(C)=O` (stereo not drawn): the Potency entry in test [1], in test [3], in test [4] and in [8] was “inactive” each time. The outcome in test [6], in test [7] and in [9] was inactive.

Take `CC(=O)[C@@]1(O)CC[C@H]2[C@@H]3CCC4=CC(=O)CC[C@]4(C)[C@H]3CC[C@@]21C`: the Potency result in [1], in test [3], in [4], in [5] and in [8] was “inactive” throughout. Also, the compound was classed as inactive in test [6], in [7] and in test [9].

As for `CC(C)NCC(O)COc1cccc2ccccc12` (stereo not drawn), the Potency result in test [10], in test [2], in test [3], in test [4] and in test [8] was “inactive” throughout. Besides, the compound was called inactive in test [6] and in test [7].

In the case of `Nc1c(S(=O)(=O)O)cc(Br)c2c1C(=O)c1ccccc1C2=O`, the Potency entry in [1], in test [4] and in test [8] was “inactive” each time. Moreover, in test [3], the Potency is 30.6 µM (active). For the same compound, the call in test [6] and in [7] was inactive.

Regarding `CCCCCCCCCCCCOCC1CO1` (stereo not drawn), the Potency entry in test [1], in test [2], in test [3], in [4] and in test [5] was “inactive” each time. Further, the call in test [6], in test [7] and in test [9] was inactive.

`CCCCCCCCCCC=CC1CC(=O)OC1=O` (stereo not drawn): the Potency in [2] was 61.4 µM (active) and inactive. The Potency entry in [3], in test [4] and in [8] was “inactive” each time. The result in test [6], in test [7] and in test [9] was inactive.

For `O=[N+]([O-])c1cc(N(CCO)CCO)ccc1NCCO`, the Potency entry in test [10], in test [2], in test [4] and in test [8] was “inactive” in each case. Besides, the compound was classed as inactive in [6], in test [7] and in test [9].

As to `O=C1CCCCC1`, the Potency result in [1], in test [2], in test [3], in [4] and in test [5] was “inactive” throughout. Further, the outcome in [6], in [7] and in [9] was inactive.

With `OC1CCCC1`, the Potency entry in test [1], in test [2], in test [3] and in test [4] was “inactive” each time. For the same compound, the result in test [6] and in test [7] was inactive.

In the case of `O=C1N=C(O)CN1/N=C/c1ccc(-c2ccc([N+](=O)[O-])cc2)o1`, the Potency entry in test [2], in [3], in [4] and in test [8] was “inactive” in each case. The Potency in [5] was 3.35 µM (active) and 2.43 µM (active). Moreover, the compound was classed as inactive in [6] and in test [7].

With `C=C1CC[C@H](O)CC1=C/C=C1\CCC[C@]2(C)[C@@H]([C@H](C)/C=C/[C@H](C)C(C)C)CC[C@@H]12`, the Potency entry in [1], in test [3], in test [4] and in test [8] was “inactive” each time. The Potency result in test [5] is “inactive and 60.6 µM (active)”. The compound was classed as inactive in test [6], in test [7] and in [9].

For the compound `NCCNCCNCCNCCN`, the Potency result in test [1], in [2], in test [3] and in test [4] was “inactive” throughout. For the same compound, the compound was classed as inactive in test [6] and in test [7].

For the compound `Cc1cc(O)cc(C)c1Cl`, the Potency entry in [1], in test [2], in test [3] and in test [4] was “inactive” in each case. Moreover, the outcome in test [6], in [7] and in test [9] was inactive.

Source of the values: PubChem BioAssay (Tox21).
